Molecules are shown by their SMILES. About 2,000 (0.91%) of roughly 220,000 compounds were called active. About 2% were inconclusive and are not listed. Cut-off read from the data, not from the text of the source: inconclusive = inhibition above about 80% without an active follow-up result; inactive = below that; test concentration not stated here. The list is a sample of the results. Results with a measured potency or affinity are listed apart.

The experiment is described as follows: M. tuberculosis H37Rv growth inhibitors, H37Rv strain (AID 1626).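 Note: bacteria incubated seven days before Alamar blue readout; 0% = bacteria only wells and 100% = bacteria with antibiotic wells.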 Particulars: active compounds read high, concentration not given here.
As a reminder, the inhibition is the relative decrease from the control value, in per cent. For `Cn1c2c(c(=O)n(C)c1=O)CN(CCc1ccccc1)CN2`, the inhibition was -1.68% (inactive). In the case of `Cc1cc(C)nc(Nc2nc(=O)c3ccccc3s2)n1` it was -3.37% (inactive); in that of `NC(=O)[C@@H]1CCOc2c(I)cc([N+](=O)[O-])cc2C(=O)N[C@@H](CO)C(=O)NCC(=O)N1`, -8.7% (inactive). In the case of `CC(=O)N1NC(=Nc2ccccc2)SC1(C)C` it was -6.07% (inactive). Regarding `O=C(CN1CCCC1)NCC12CC3CC(CC(C3)C1)C2`, the inhibition was -7.14% (inactive). In the case of `COCCNC(=O)C(c1ccc(Cl)cc1)N(CCOC)C(=O)CCC(=O)Nc1nccs1` (stereo not given) it was -6.72% (inactive); in that of `Cc1cc(C)cc(N(C(=O)CCC(=O)Nc2ccccn2)C(C(=O)NC(C)C)c2ccc(O)cc2)c1` (stereo not given), 4.72% (inactive); in that of `Nc1nc(SCc2ccc(Cl)cc2Cl)ns1`, 28.5% (inactive). In the case of `Nc1nc(NC(=O)c2ccccc2)nn1-c1ccccc1` it was -1.03% (inactive). Then `Nc1nc(NC(=O)c2ccco2)nn1-c1ccccc1`, with -7.46% (inactive); and `COc1ccc(/C=N/NC(=O)c2ccn[nH]2)cc1Cn1nc(C)c([N+](=O)[O-])c1C`, with 1.53% (inactive). For `O=C(Cc1ccccc1[N+](=O)[O-])N1CCc2ccccc2C1`, the inhibition was -4.17% (inactive). In the case of `CC(OC(=O)CCCOc1ccccc1)C(=O)NC(N)=O` (stereo not given), the inhibition is -2.98% (inactive). In the case of `Cc1cc(C2=NNC(=NC3CC3)SC2)c(C)n1-c1ccccc1F` it was -4.49% (inactive); in that of `COCCCN=C1NN=C(c2cc(C)n(-c3ccccc3)c2C)CS1`, -2.89% (inactive); in that of `COCCCN=C1NN=C(c2cc(C)n(Cc3ccco3)c2C)CS1`, -3.28% (inactive). For `COCC(C)N=C1NN=C(c2cc(C)n(Cc3ccccc3Cl)c2C)CS1` (stereo not given), the inhibition is 5.76% (inactive). In the case of `O=C(OCC(=O)N1c2ccccc2Sc2ccccc21)C1CC(=O)N(Cc2ccco2)C1` (stereo not given) it was 3.33% (inactive); in that of `Brc1ccc(-c2c[n+]3c(n2-c2ccccc2)SCC3)cc1`, 1.71% (inactive); in that of `CCOc1ccccc1CNC(=O)CCN1C(=O)COc2ccccc21`, 4.08% (inactive). Then `CCOC(=O)C1=C(c2ccccc2)NC(=O)NC1c1ccc(OC)c(OC)c1` (stereo not given), with -0.28% (inactive); and `CCOC(=O)C1=C(c2ccccc2)NC(=O)NC1c1ccc(OCC#N)c(OC)c1` (stereo not given), with 2.6% (inactive); and `N#Cc1nc(-c2ccccc2F)oc1NC1CCCCC1`, with 3.24% (inactive).

As for `CN(CC(=O)Nc1ccc(C#N)cc1)Cc1ccc(Cl)c(Cl)c1`, the inhibition was 11.2% (inactive). In the case of `CN(CC(=O)Nc1ccc(Cl)c(Cl)c1)C(=O)/C=C/c1ccc(F)cc1` it was -5.59% (inactive); in that of `CCOP(=O)(OCC)C(Nc1cccc(C(F)(F)F)c1)c1ccc(F)cc1` (stereo not given), 0.98% (inactive). Then `c1cc2c(cc1C1=NNC(=NC3CC3)SC1)OCCO2`, with -0.26% (inactive); and `C=CCN=C1NN=C(c2ccc3c(c2)OCCO3)CS1`, with -5.3% (inactive); and `COc1ccccc1NS(=O)(=O)c1cc(NC(=O)c2ccco2)ccc1N1CCOCC1`, with 9.4% (inactive). In the case of `O=c1[nH]c(=O)n(C2CCCCC2)c(O)c1C1NCCc2ccccc21` (stereo not given) it was -2.63% (inactive); in that of `COc1cc(NC(=S)Nc2ccccn2)cc(OC)c1`, 14.7% (inactive); in that of `Cc1cc(C)c(C)c(S(=O)(=O)N2CCN(C(=S)NCC3CCCO3)CC2)c1C` (stereo not given), 9.9% (inactive).

In the case of `COc1ccc(C(=O)Nc2cc(Cl)ccc2OC(=O)c2ccc(OC)cc2)cc1`, the inhibition is -1.73% (inactive). Take `O=C(Nc1ccccc1O)c1ccc(Cl)cc1`: the inhibition was -5.68% (inactive). Then `CN(C)S(=O)(=O)c1cccc(C(=O)OCC(=O)NC2CCCc3ccccc32)c1` (stereo not given), with 2.51% (inactive); and `O=C(CSc1nc2ccccc2c(=O)n1-c1ccccc1)N1CCC1`, with -2.38% (inactive); and `Cc1ccc(Oc2ccc(C(F)(F)F)cc2[N+](=O)[O-])c([N+](=O)[O-])n1`, with 3.08% (inactive). With `O=C(Nc1ccc(F)cc1)c1ccccc1Oc1ccc(C(F)(F)F)cc1[N+](=O)[O-]`, the inhibition is -1.92% (inactive). In the case of `OCCC1CN(Cc2cnc(-c3ccccc3)s2)CCN1C1CCCCC1` (stereo not given) it was 2.22% (inactive). Then `Cc1cc(C2=NNC(=Nc3ccccc3)SC2)c(C)n1C`, with 0.04% (inactive); and `COc1ccc(N=C2NN=C(c3ccc4c(c3)OCCO4)CS2)cc1`, with -3.14% (inactive). In the case of `Fc1ccc(N=C2NN=C(c3cc(F)ccc3F)CS2)cc1` it was 9.64% (inactive). For `COCCn1c(C)cc(C2=NNC(=Nc3ccc(OC)cc3)SC2)c1C`, the inhibition is -6.04% (inactive).

In the case of `Cc1ccc(C2=NNC(=Nc3ccc(F)cc3)SC2)cc1`, the inhibition is 5.11% (inactive). `Cc1cccc(N=C2NN=C(c3ccc4c(c3)OCCO4)CS2)c1`: the inhibition was 6.79% (inactive).

Regarding `O=C(CCC1CCCCC1)NNC(=O)c1cnccn1`, the inhibition was 22.5% (inactive). `CCCS(=O)(=O)c1csc(C(=O)OC)c1N`: the inhibition is -5.25% (inactive). In the case of `CS(=O)(=O)c1ccc(C(=O)OCC(=O)NC2CCS(=O)(=O)C2)cc1[N+](=O)[O-]` (stereo not given) it was 2.59% (inactive). Then `CC(C)c1ccc(/C=N/NC(=O)c2nnn(-c3nonc3N)c2CSC2=NCCS2)cc1`, with -0.79% (inactive). In the case of `COc1cc(C(=O)N2CCN(S(=O)(=O)c3ccc(F)cc3)CC2)cc(OC)c1OC` it was -4.16% (inactive); in that of `CCOC(=O)N1C2=NC(C(=O)OC)=C(C(=O)OC)[C@@H]3N(C)c4ccc(OC)cc4[C@]23C[C@H]1C(=O)OC`, 5.46% (inactive). For `CN1CCc2ccccc2CC1=O`, the inhibition was 1.98% (inactive). Regarding `N#CC1=C2SCC(O)(c3ccccc3)N2C(=O)CC1c1ccccc1` (stereo not given), the inhibition was -11.4% (inactive). With `N#CC1=C2SCC(O)(c3ccccc3)N2C(=O)CC1c1cccs1` (stereo not given), the inhibition was 3.45% (inactive).

Turning to `COC(=O)CSc1nnc(CNC(=O)c2ccccc2F)n1-c1ccccc1`, the inhibition is -1.52% (inactive). In the case of `Cc1cccc(N2CCN(C(=O)c3ccncc3)CC2C)c1` (stereo not given) it was -7.46% (inactive). In the case of `Cc1cccc(N2CCN(C(=O)c3cc(C)oc3C)CC2C)c1` (stereo not given) it was 4.99% (inactive). With `Cc1cc(C)cc(NC(=S)/C(=C(\[O-])c2ccc(Cl)cc2Cl)[n+]2ccccc2)c1`, the inhibition is 6.94% (inactive). Then `Cc1ccc(S(=O)(=O)N2CCCN(S(=O)(=O)c3ccc4c(c3)OCCO4)CC2)cc1`, with 8.01% (inactive).

In the case of `O=C1c2ccccc2S(=O)(=O)c2cc(C(=O)N(c3ccccn3)c3ccccn3)ccc21`, the inhibition is -6.02% (inactive). Then `Fc1ccc(-c2nnc3sc(C4COc5ccccc5O4)nn23)cc1` (stereo not given), with 20.6% (inactive); and `Clc1ccccc1-c1nnc2sc(C3COc4ccccc4O3)nn12` (stereo not given), with 3.12% (inactive). In the case of `O=C(NNc1c(Cl)cccc1Cl)C1CCC1` it was -0.74% (inactive). In the case of `Cc1cc(N2CCN(C)CC2)nc2ccc(NC(=S)NCCCN3CCN(C)CC3)cc12` it was 1.11% (inactive); in that of `CCCCCOc1ccc(/C=c2\sc3nc(=O)c(-c4ccccc4)nn3c2=O)cc1OC`, -2.22% (inactive).

As for `Cc1ccccc1NC(=O)/C=C/c1cccc(C(F)(F)F)c1`, the inhibition is 3.62% (inactive).

In the case of `CCc1ccc(NC(=O)C[n+]2cc(-c3ccc(C)cc3)n3c2CCC3)cc1`, the inhibition was 0.48% (inactive). Turning to `O=C(C[n+]1cc(-c2ccc(F)cc2)n2c1CCC2)Nc1nc(-c2ccccc2)cs1`, the inhibition was 78.7% (inactive).

As for `Cc1ccc(-c2c[n+](CC(=O)Nc3ccccc3C)c3n2CCC3)cc1`, the inhibition was 5.29% (inactive). In the case of `Cc1ccc(-c2c[n+](CC(=O)Nc3ccc(C)cc3C)c3n2CCC3)cc1` it was 2.12% (inactive). Then `Cn1c(NC(=O)C[n+]2cc(-c3ccc(F)cc3)n3c2CCC3)cc(=O)n(C)c1=O`, with -5.35% (inactive).

As for `Cc1ccc(NC(=O)C[n+]2cc(-c3ccccc3)n3c2CCC3)cc1`, the inhibition is -1.61% (inactive). In the case of `CCCCC(=O)OCC(=O)Nc1ccc(C)c(F)c1` it was 9.33% (inactive); in that of `Cc1ccc(NC(=S)N(Cc2cccs2)Cc2cc3cc(C)cc(C)c3[nH]c2=O)cc1`, -1.91% (inactive); in that of `Fc1ccccc1CN1CCCN(C(=S)Nc2cccc(Cl)c2)C1`, -6.44% (inactive). As to `c1ccc(-c2nnc(N3CCOCC3)nc2-c2ccccc2)cc1`, the inhibition was 4.29% (inactive). `C=CCn1c(=NC(=O)c2cc(Cl)sc2Cl)sc2cc(S(N)(=O)=O)ccc21`: the inhibition was 52.4% (inactive). For the compound `COCCn1c(=NC(=O)c2cc(Cl)sc2Cl)sc2cc(S(N)(=O)=O)ccc21`, the inhibition is 17.1% (inactive). For `COc1ccc(Nc2nnc(C)c(=O)[nH]2)c(OC)c1`, the inhibition was 0% (inactive).

Regarding `CCn1cc(C(=O)O)c(=O)c2cc(F)c(N3CCN(C(=O)Nc4ccccc4)CC3)cc21`, the inhibition was 74.6% (inactive). With `CCn1cc(C(=O)O)c(=O)c2cc(F)c(N3CCN(C(=S)NC(=O)c4ccccc4F)CC3)cc21`, the inhibition was 62.5% (inactive). In the case of `CCn1cc(C(=O)O)c(=O)c2cc(F)c(N3CCN(C(=S)NC(=O)c4ccccc4Cl)CC3)cc21` it was 29.7% (inactive); in that of `CCn1cc(C(=O)NCc2ccncc2)c(=O)c2cc(F)c(N3CCN(C(=O)c4ccco4)CC3)cc21`, 10.2% (inactive).

Take `CCn1cc(C(=O)NCc2ccco2)c(=O)c2cc(F)c(N3CCN(C(=O)c4ccco4)CC3)cc21`: the inhibition was 71.1% (inactive). As to `CCCCCCC(=O)N1CCN(c2cc3c(cc2F)c(=O)c(C(=O)O)cn3CC)CC1`, the inhibition was 0.13% (inactive). In the case of `CCn1cc(C(=O)O)c(=O)c2cc(F)c(N3CCN(C(=S)NC(=O)c4ccccc4)CC3)cc21` it was 30.7% (inactive). Then `CCn1cc(C(=O)O)c(=O)c2cc(F)c(N3CCN(S(=O)(=O)c4ccc(Br)cc4)CC3)cc21`, with 13.5% (inactive); and `CCN1C(=O)N[C@@H](c2ccccc2)[C@@H](C(=O)OC)[C@H]1C`, with -12.7% (inactive).

Take `CC(=O)OCCNc1nc(-c2ccccc2)nc2ccccc12`: the inhibition is -5.25% (inactive).

`CCCN(Cc1ccccc1)C(=S)Nc1cccc(C)c1C`: the inhibition was 3.47% (inactive).
